AMA1 RON2 block: inhibitors of Plasmodium falciparum AMA1-RON2 interaction. actives 0.2% (n = 360,000). Potency, µM (titrated, usually from 58.2 µM), without a hit: at the highest dose activity change, negative = inhibition, usual class: inhibitors. AlphaScreen AMA1-biotinylated RON2 peptide binding;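 also: potency is read from the fitted curve at half-maximal effect; 0% = vehicle wells and -100% = peptide control; nearly all actives have a fitted effect of over 45% in size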
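AMA1 (3D7) with his tag at 25 nM final met compounds first, then biotinylated RON2 peptide at 25 nM; detection used donor plus acceptor beads, 10 µg/mL apiece, read by AlphaScreen after 30 min at room temperature.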
HCV inhibitor: HCV inhibition; actives 3.4% (n = 340,000); AID 651820; Huh7.5.1 HCVcc-Cre infection, luciferase reporter, 44 h; Potency, µM (doses to about 41.8 µM), for inactives: top-dose activity change, negative = inhibition, actives largely listed as inhibitors; also: potency is read from the fitted curve at half-maximal effect; % is scaled to controls: 0 for no effect and ±100 for the full control effect
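Cells seeded at 1,000/well and cultured 4 h, then compounds added followed by HCVcc-Cre virus (~0.5 moi). After 44 h further culture, luciferase substrate was added, plates held 15 min at room temperature, and luminescence read for 15 sec.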
CHX counter: affects cycloheximide protein synthesis inhibition readout, counter-screen. cell reporter, cycloheximide protein synthesis inhibition counterscreen. max response, %. actives 12% (n = 300,000). AID 2314; in the data active = max response mostly above about 13%, no sharp cut-off; inactive = mostly below about 14%; also: read at 38.3 µM for the half of the compounds with a filed dose; 0% is about no effect
Pf growth 96h: P. falciparum growth inhibition at 96 hour, primary screen for plastid delayed-death inhibitors; P. falciparum luciferase reporter growth, 96 h; Potency, µM (doses to about 28.7 µM), without a hit: at the top dose activity change, negative = inhibition, actives largely listed as inhibitors; actives 6.9% (n = 320,000); AID 504834; also: potency is read from the fitted curve at half-maximal effect; % is scaled to controls: 0 for no effect and ±100 for the full control effect
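Cell-based qHTS: luciferase-tagged P. falciparum in erythrocytes (2% hematocrit, 0.05% parasitemia final) incubated with compounds for 96 hours, 37 C, 5% CO2; luciferase detection reagent then added and luminescence measured.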
Shiga inhibitor: inhibitors of Shiga toxin in Vero cells. Vero cells, Shiga toxin protein synthesis inhibition reporter. inhibition, % at 38.7 µM. actives 9.2% (n = 290,000). AID 2315; in the data active = inhibition mostly above about 28%, no sharp cut-off; inactive = mostly below about 43%; also: 0% is about no effect
Pf growth 48h: P. falciparum growth inhibition at 48 hours (one generation). Potency, µM (doses to about 28.7 µM), without a hit: at the top dose activity change, negative = inhibition, most hits filed as inhibitors. actives 5.9% (n = 310,000). P. falciparum luciferase growth in erythrocytes, 48 h; also: potency is read from the fitted curve at half-maximal effect; % is scaled to controls: 0 for no effect and ±100 for the full control effect
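Cell-based growth assay: transgenic P. falciparum expressing firefly luciferase, cultured in red cells within RPMI 1640 containing 0.5% w/v Albumax, 24 mM bicarbonate and gentamycin. A drop in luciferase activity indicates inhibition.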
An asterisk follows results filed as active; i = inactive; ? = inconclusive; nt = not tested or not shown; [ ] = another dose, or the depositor's remark. Compounds with a hit are over-represented: about 21% of the library has one in this group of screens. Unless noted, calls follow the shape of the dose curve; as a rule, active = well fitted curve in the direction sought with a large enough effect; inconclusive = small, poorly fitted or top-dose-only effect, or another doubt; inactive = no such curve, though single readings can be large; an effect the other way counts as inactive or inconclusive.

SMILES	AMA1 RON2 block	HCV inhibitor	CHX counter	Pf growth 96h	Shiga inhibitor	Pf growth 48h
CC1=CCC(/C=N\Nc2nnc3c(n2)[nH]c2ccccc23)CC1 (configuration not stated)	nt	10.6%	76.2*	?	55.3*	68.9%
Nc1nnc(-c2cc3c(ccc4ccccc43)oc2=O)s1	nt	nt	5.5	27.2%	22.5	12.0%
CCOc1ccc(C(c2c(NC(=O)c3ccco3)sc(C)c2C)N2CCOCC2)cc1 (configuration not stated)	8.7%	?	nt	13.1µM*	nt	5.22µM*
CN(C(=O)CN1C(=O)NC(c2ccccc2)(c2ccccc2)C1=O)C1CCS(=O)(=O)C1 (configuration not stated)	9.1%	0.7%	nt	12.6%	nt	-10.6%
CCOc1cc(/C=N/Nc2nc(C)cc(=O)[nH]2)ccc1O	60.3%	8.7%	-1.6	6.6%	-5.7	?
Cc1nc(SCC(=O)N2c3ccccc3NC(=O)CC2C)c2c(C)c(C)sc2n1 (configuration not stated)	28.0%	-19.7%	nt	13.1µM*	nt	?
C/C(=N\NC(=O)c1ccccc1Cl)c1c(O)n(C2CCCCC2)c(=O)[nH]c1=O	96.2%	4.2%	32.4*	-4.1%	35.1*	-2.4%
c1cnc2c(OCc3cn4cccnc4n3)cccc2c1	-15.8%	?	27.9*	nt	77.4	52.3%
O=C(CCc1nc2ccccc2c(=O)[nH]1)NC1CCN(Cc2ccccc2)CC1	2.1%	14.9%	-5.1	-10.1%	-1.7	-10.9%
COC(=O)C[C@H]1C=C[C@@H](NC(=O)C2CC2)[C@@H](CO)O1	-14.7%	nt	nt	nt	nt	nt
Cc1cnc(C(=O)Nc2cccc(-c3nnc4n3CCCCC4)c2)cn1	0.0%	3.4%	1.0	?	-5.0	23.3%
COc1ccc(CCn2c(=N)c(C(=O)NC3CCCCC3)cc3c(=O)n4ccccc4nc32)cc1	-10.3%	?	-3.9	?	23.4	0.928µM*
COc1cc(/C=C/C(=O)OCC(=O)NCCc2ccc(S(N)(=O)=O)cc2)ccc1OCC#N	-4.5%	?	nt	-33.0%	nt	-22.5%
COCCn1c(-c2ccccc2)csc1=Nc1cccnc1	-8.1%	8.91µM*	8.6	?	-5.7	?
CSc1nsc(SCC(=O)Nc2ccc(F)cc2)n1	7.6%	-16.2%	9.1	19.8%	42.1	65.5%
CCOC(=O)c1c(C)[nH]c(C(=O)OCC(=O)c2ccc3c(c2)NC(=O)CO3)c1C	-7.8%	-0.2%	nt	?	nt	?
CCC(=O)C1CCCN(C(=O)CCc2nnc(-c3ccc4c(c3)OCO4)o2)C1 (configuration not stated)	2.9%	6.5%	38.3*	?	51.5*	8.0%
Clc1ccc(-c2ccccc2)cn1	-1.0%	11.1%	nt	41.1%	nt	42.1%
C/C(=N\NC(=O)c1nnn(-c2nonc2N)c1CN1CCC(C)CC1)c1ccc(Br)cc1	39.1%	nt	nt	nt	nt	nt
OC(CN(c1ccccc1)c1ccccc1)Cn1cnc2ccccc21 (configuration not stated)	-5.1%	?	-3.4	i	29.9	11.7µM*
Nc1nc(N)c2c(ccc3c2ccn3Cc2cccc([N+](=O)[O-])c2)n1	31.6µM*	nt	nt	nt	nt	nt
O=C(CNc1ccccc1OC(F)F)N1CCc2ccccc21	4.4%	-18.0%	32.0*	0.8%	45.0*	326.6%
O=C(N/N=C/c1coc2ccccc2c1=O)c1cc(Br)c(O)c(Br)c1	10.6%	8.5%	0.6	?	-12.8	17.5%
O=C(NCCc1ccc(F)cc1)c1ccncc1	11.0%	7.0%	15.5*	2.9%	86.8*	12.2%
CC(C)(C)c1ccc(C(=O)N2CCC(C(=O)c3ccccc3)CC2)cc1	2.6%	-25.1%	-1.8	?	-3.4	5.3%[0.00184 µM]
SMILES	AMA1 RON2 block	HCV inhibitor	CHX counter	Pf growth 96h	Shiga inhibitor	Pf growth 48h
O=C1/C(=C/c2ccccn2)SC(=S)N1c1ccc(O)cc1	10.5%	-14.5%	29.7*	10.1%	67.1*	5.6%
CCOC(=O)c1c(NC(=O)CSc2nc3ccccc3[nH]2)sc2c1CC(C)(C)NC2(C)C	2.0%	?	nt	7.38µM*	nt	10.4µM*
COc1cc(/C=C(/C(=O)c2cccs2)c2nc3ccccc3[nH]2)cc(OC)c1O	39.3%	10µM*	24.2*	?	90.5*	nt
CCOc1ccc(C/C(O)=C2\C(=O)CC(C)(C)CC2=NCC(=O)O)cc1OCC	4.8%	16.4%	-8.4	29.8%	-1.5	-0.3%
O=C(CS(=O)(=O)c1ccccc1)N1CCc2ccccc21	8.0%	-1.0%	39.8*	0.828µM*	73.9*	54.2%
O=C(NNc1ccccc1C(F)(F)F)c1sccc1Br	-1.4%	-12.1%	-1.3	0.5%	-3.6	-10.3%
N#Cc1ccc(-c2ccccc2)nc1SCC(=O)c1cccc(Cl)c1	18.4%	-11.4%	-1.2	67.5%	-22.6	3.7%
Nc1c(-c2ccccc2)cc[nH]c1=O	nt	nt	16.1	nt	-2.4	nt
Cc1cc(C)cc(NC(=O)COC(=O)Cn2cnc3c2c(=O)n(C)c(=O)n3C)c1	-15.9%	-4.3%	nt	-1.5%	nt	-5.7%
O=c1[nH]nc(SCc2nnc(-c3ccc([N+](=O)[O-])cc3)o2)n1C1CCCCC1	3.16µM*	3.6%	0.7	-4.4%	2.7	-15.9%
O=C(/C=C/Nc1nccs1)C(F)(F)Cl	31.6%	27.0%	35.0*	4.6%	101.9*	36.4%
O=C(NCCCN1CCCC1)C1CCC(=O)N1C1CCCCC1 (configuration not stated)	7.0%	18.7%	-7.7	7.0%	-20.2	30.4%
CSc1nnc2c3cc(C)ccc3n(Cc3ccccc3)c2n1	9.0%	-27.9%	1.3	nt	15.6	-11.5%
O=C(CN1CC(c2ccccc2)CC1=O)OCc1ccccc1F (configuration not stated)	8.6%	-4.3%	44.3*	nt	97.4*	25.2%
CC1CCC(C(C)C)C(OCC(O)CNC(C)c2ccccc2)C1 (configuration not stated)	4.1%	?	-6.6	?	-11.9	?
O=C(NCc1ccc2c(c1)OCO2)C1CCCN1C(=O)Nc1ccc(Cl)cc1 (configuration not stated)	5.8%	2.9%	-8.6	23.3%	-4.1	2.2%
NC(=O)c1cc2cc(Cl)ccc2o/c1=N/NC(=O)c1cccs1	53.9%	21.9%	9.2	0.0%	8.4	75.7%
COc1ccc(/C=N/N2C(=O)c3ccccc3C2=O)cc1	18.1%	10.1%	17.7	22.7%	33.4*	7.5%
COCCNc1nc2sc3c(c2c(=O)n1Cc1ccco1)CCCCC3	13.6%	-0.9%	28.3*	3.8%	29.5*	54.0%
O=[N+]([O-])c1cc(S(=O)(=O)Nc2ccccc2)ccc1N1CCN(c2ccccc2)CC1	?	12.6µM*	0.2	?	-11.7	?
Cc1ccc(OCC(O)CNC(=O)c2ccccc2C(=O)O)cc1 (configuration not stated)	-0.5%	5.0%	18.1*	44.6%	32.8	37.9%
CC(C)Oc1cccc(C(=O)NC2=NCCS2)c1	105.6%	-16.8%	55.3*	?	107.5*	346.6%
